The values below come from PubChem BioAssay AID602258 (National Center for Advancing Translational Sciences (NCATS), 2012).

The structures appear in SMILES notation. Results filed as inconclusive are left out. Active and inactive are the calls of the source. The call rests on the fitted dose curve; in most records, active means well fitted activation curve with a large enough effect; inconclusive means small, poorly fitted or top-dose-only effect; inactive means no such curve, though single readings can be large or run the other way.

Chain of Relaxin receptor 2 (Homo sapiens) (Q8WXD0 whole entry, looked up): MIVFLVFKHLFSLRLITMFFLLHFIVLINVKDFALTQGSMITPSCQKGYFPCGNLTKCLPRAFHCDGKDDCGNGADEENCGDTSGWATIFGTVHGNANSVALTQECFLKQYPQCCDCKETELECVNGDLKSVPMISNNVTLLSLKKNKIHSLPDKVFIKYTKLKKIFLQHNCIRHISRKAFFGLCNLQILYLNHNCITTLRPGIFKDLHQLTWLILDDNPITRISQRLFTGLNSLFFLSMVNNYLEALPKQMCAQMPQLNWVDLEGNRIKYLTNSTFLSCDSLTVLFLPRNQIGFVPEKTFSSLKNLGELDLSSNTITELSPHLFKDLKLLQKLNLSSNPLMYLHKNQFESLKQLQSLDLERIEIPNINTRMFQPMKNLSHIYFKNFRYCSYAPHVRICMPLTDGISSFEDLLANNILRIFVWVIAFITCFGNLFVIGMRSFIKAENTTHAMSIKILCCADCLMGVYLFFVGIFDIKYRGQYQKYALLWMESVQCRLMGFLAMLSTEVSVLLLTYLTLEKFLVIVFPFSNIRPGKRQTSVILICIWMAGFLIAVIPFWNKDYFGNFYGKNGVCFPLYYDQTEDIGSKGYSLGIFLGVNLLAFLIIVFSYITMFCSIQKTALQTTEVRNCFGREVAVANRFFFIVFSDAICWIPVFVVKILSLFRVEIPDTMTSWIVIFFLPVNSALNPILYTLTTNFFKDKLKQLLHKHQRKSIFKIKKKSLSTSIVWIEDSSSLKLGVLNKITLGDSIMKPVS

The target of the assay is Relaxin receptor 2 (Homo sapiens) (UniProt Q8WXD0). The assay can be described thus: qHTS Assay for Agonists of the Relaxin Receptor RXFP1: RXFP2 SAR. Conditions: HEK293 RXFP2 cAMP TR-FRET agonist, 30 min; series mostly up to 78.1 µM; activation: at the top concentration. The text has this:
The relaxin hormone is involved in the variety of biological functions in normal tissues and diseases. The role of relaxin is well-established in female reproduction and parturition, mammary gland and endometrial development, maintenance of myometrial quiescence during pregnancy. Relaxin signaling through its G protein-coupled receptor (GPCR) RXFP1 results in ECM remodeling through regulation of collagen deposition, cell invasiveness, proliferation and overall tissue homeostasis. […] Recombinant human relaxin (rhRlx) is currently being tested in clinical trials as a protective agent in congestive heart failure, in treating severe preeclampsia, and as an anti-fibrotic agent in systemic sclerosis. Upon relaxin binding RXFP1 activation leads to the activation of adenylate cyclase (AC) via Gs. cAMP will activate PKA, which phosphorylates many signaling proteins. Thus, detection of cAMP increase is an easy and reliable indication of relaxin receptor activation. To screen for agonists of the relaxin receptor, a HEK293T cell line stably transfected with RXFP1 was used. RXFP1 activation was assayed by changes in cAMP levels as detected with a time-resolved fluorescence energy transfer (TR-FRET) cAMP detection kit. This assay measures activation of a cell expressing RXFP2, another GPCR targeted by relaxin, to determine the selectivity of compounds for RXFP1. NIH Chemical Genomics Center [NCGC] NIH Molecular Libraries Probe Production Centers Network [MLPCN] MLPCN Grant: R03 MH085705-01A1 Assay Submitter (PI): Alexander Agoulnik
This is a cell-based assay for cAMP second messenger response to screen for agonists of the RXFP2 receptor. The assay was conducted in the presence of a PDE4 inhibitor (Ro 20174). The cells were lysed and the cAMP levels were measured with a TR-FRET cAMP kit. Presence of cAMP in the cell lysate disrupts binding between the cryptate-labeled anti-cAMP and d2-labeled cAMP pair, leading to a decrease in the TR-FRET signal. Data were normalized to the controls for basal activity (buffer only) and 100% activity (29 nM porcine relaxin). The EC50 values were determined from concentration-response data modeled with the standard Hill equation 1536-well assay protocol for the HEK293 RXFP2 cAMP assay: (1) Add 3 ul HEK293 RXFP2 cell culture. 2000 cells/well in DMEM/F12, 10% FBS, 1x Pen/Strep (dispensed offline with MultiDrop Combi). (2) Incubate 16-24 hr at 37C, 5% CO2. (3) Add 1 ul 400uM Ro20174 in DPBS, 0.05% BSA, 0.005% Tween 20. (3) Add 23 nl compounds in DMSO solution. Final concentration was 0.5 - 58 uM. (4) Incubate 30 min at 37C, 5% CO2. (5) Add 1 ul cAMP-d2 in lysis buffer (HTRF cAMP HiRange kit, CisBio). (6) Add 1 ul anti-cAMP antibody-cryptate in lysis buffer (HTRF cAMP HiRange kit, CisBio). (7) Incubate 30 min at room temperature. (6) Detect the assay plate in a ViewLux plate reader (PerkinElmer) with Ex=320 nm, Em1=615 nm and Em2=665 nm. Keywords: relaxin, RXFP1, RXFP2, G-protein coupled receptor, cAMP, agonist, high throughput screening, MLSMR, MLSCN, NIH Roadmap, qHTS and NCGC
For orientation: qHTS replaces the single test concentration by a dilution series.
Turning to `O=C(Nc1ccccc1C(=O)Nc1cccc(C(F)(F)F)c1)c1ccccc1Cl`, the “activation” value is 5.72% (inactive).

In the case of `COc1ccccc1-c1ccccc1C(=O)Nc1cccc(C(F)(F)F)c1`, the “activation” value was 2.22% (inactive).

Take `O=C(Nc1cccc(Cl)c1)c1ccccc1NC(=O)C1CCCCC1`: the “activation” value was 10.8% (inactive).

Consider `CCOc1ccccc1C(=O)Nc1ccccc1CNc1cccc(S(=O)(=O)C(F)(F)F)c1`, for which the “activation” value was 7.61% (inactive).

Take `CCOc1ccccc1C(=O)Nc1ccccc1C(=O)Nc1cccc(S(=O)(=O)C(F)(F)F)c1`: the Potency is 7.47 µM (active).

Take `O=C(Nc1ccccc1C(=O)Nc1cccc(C(F)(F)F)c1)c1cccnc1`: the “activation” value is -3.42% (inactive).

Turning to `O=C(Nc1cccc(C(F)(F)F)c1)c1ccccc1NC(=O)C1CCC1`, the “activation” value was 8.34% (inactive).

Consider `COc1ccc(C(=O)Nc2ccccc2C(=O)Nc2cccc(C(F)(F)F)c2)cc1`, for which the “activation” value is 15.6% (inactive).

For the molecule `O=C(Nc1cccc(F)c1)c1ccccc1NC(=O)C1CCCCC1`, the “activation” value is 5.01% (inactive).

Consider `O=C(Nc1cccc(S(=O)(=O)C(F)(F)F)c1)c1ccccc1NC(=O)c1ccccc1OCC(F)(F)F`, for which the “activation” value is 14% (inactive).

For the molecule `CCCOc1ccccc1C(=O)Nc1ccccc1C(=O)Nc1cccc(S(=O)(=O)C(F)(F)F)c1`, the “activation” value is 14.5% (inactive).

For `Cc1ccc(NC(=O)c2ccccc2NC(=O)C2CCCCC2)cc1`, the “activation” value is 9.53% (inactive).

For the molecule `O=C(Nc1cccc(C(F)(F)F)c1)c1ccccc1NC(=O)C1CCCCC1`, the “activation” value is 8.74% (inactive).

For the molecule `CCOc1ccccc1C(=O)Nc1ncccc1C(=O)Nc1cccc(S(=O)(=O)C(F)(F)F)c1`, the “activation” value is 15.6% (inactive).

On to `O=C(Nc1cccc(S(=O)(=O)C(F)(F)F)c1)c1ccccc1NC(=O)C1CCCCC1`, for which the “activation” value is 33% (inactive).

`Cc1cccc(NC(=O)c2ccccc2NC(=O)C2CCCCC2)c1`: the “activation” value was 4.49% (inactive).

For `O=C(Nc1cccc([N+](=O)[O-])c1)c1ccccc1NC(=O)C1CCCCC1`, the “activation” value is 9.08% (inactive).

On to `COc1ccccc1C(=O)Nc1ccccc1C(=O)N(C)c1cccc(C(F)(F)F)c1`, for which the “activation” value is 3.35% (inactive).

As to `O=C(Nc1cccc(Br)c1)c1ccccc1NC(=O)C1CCCCC1`, the “activation” value was 13.2% (inactive).

As for `CC(C)(C)c1cccc(NC(=O)c2ccccc2NC(=O)C2CCCCC2)c1`, the “activation” value was 7.45% (inactive).
